Rab9 prom act – activates the Rab9 promoter | AID 485297 | 320,000 tested, 2.8% active | Huh7 Rab9 promoter-luciferase reporter, luminescence, 24 h | Potency, µM (doses to about 9.22 µM), usual class: activators; further: nearly all actives have a fitted effect of over 60% in size
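Luminescence read-out: Huh7 cells stably expressing Rab9-luciferase, treated 24 h with compound at 37 °C, then lysed with luciferase reagent for 10 min at ambient before reading.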
ELG1 DNA repair – inhibitors of ELG1-dependent DNA repair in HEK293T cells; HEK293T ELG1-luciferase reporter, luminescence, 16 h; DNA damage induced by 5-fluorouridine; Potency, µM (doses to about 46.1 µM), hits mostly inhibitors; 330,000 tested, 2.3% active; AID 504467; further: nearly all actives have a fitted effect of over 55% in size
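HEK293T cells expressing luciferase-tagged ELG1 (2,000/well) received 5-Fluorouridine plus compound or DMSO for 16 hr at 37 °C. Luciferase was read by ONE-Glo luminescence after 30 min at room temperature.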
FLuc modulator – inhibits or activates purified firefly luciferase, miR-21 counter-screen; P08659; purified FLuc, Km substrates, luminescence inhibition; Potency, µM (series often up to 57.5 µM), most hits filed as inhibitors; 360,000 tested, 6.9% active; AID 588342; further: nearly all actives have a fitted effect of over 55% in size
Target sequence (P08659 whole entry, looked up): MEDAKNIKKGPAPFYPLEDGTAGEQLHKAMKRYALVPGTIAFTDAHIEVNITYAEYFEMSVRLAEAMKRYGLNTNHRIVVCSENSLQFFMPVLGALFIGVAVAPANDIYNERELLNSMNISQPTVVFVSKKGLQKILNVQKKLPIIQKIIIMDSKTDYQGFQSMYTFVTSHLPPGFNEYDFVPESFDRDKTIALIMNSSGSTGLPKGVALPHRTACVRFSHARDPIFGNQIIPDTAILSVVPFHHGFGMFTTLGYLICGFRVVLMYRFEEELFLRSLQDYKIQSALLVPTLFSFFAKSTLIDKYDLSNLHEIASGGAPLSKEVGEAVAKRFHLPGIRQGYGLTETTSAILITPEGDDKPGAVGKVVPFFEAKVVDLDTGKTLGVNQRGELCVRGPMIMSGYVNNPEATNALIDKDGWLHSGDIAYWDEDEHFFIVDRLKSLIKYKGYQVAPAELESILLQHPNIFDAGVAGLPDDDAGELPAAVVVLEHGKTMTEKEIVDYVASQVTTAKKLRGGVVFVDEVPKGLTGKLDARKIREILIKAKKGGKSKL
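Biochemical qHTS of compounds, final roughly 60 µM downward over six points, against 10 nM purified firefly luciferase using Km concentrations of substrates (10 uM D-luciferin, 10 uM ATP) in Tris acetate pH 7.5 buffer; luminescence output.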
ELG1 genotoxic – genotoxicity induction in ELG1-luciferase HEK293T cells. HEK293T ELG1-luciferase reporter, luminescence, 16 h. Potency, µM (series often up to 46 µM), most hits filed as activators. 330,000 tested, 1.3% active; further: nearly all actives have a fitted effect of over 60% in size
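Luminescence read-out: rising ELG1-luciferase signal, reflecting elevated ELG1 protein under genetic stress, flags genotoxic compounds. Cells were treated for 16 hr at 37 °C before ONE-Glo detection.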
NPC1 prom act – NPC1 promoter activation | Potency, µM (titrated, usually from 9.22 µM), usual class: activators | 320,000 tested, 2.4% active | Huh7 NPC1 promoter luciferase reporter, 24 h; further: nearly all actives have a fitted effect of over 60% in size
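Compounds in DMSO were transferred onto Huh7 NPC1-luciferase reporter cells pre-incubated 2 h; after 24 h at 37 °C, Amplite reagent was dispensed and luminescence recorded 10 min later.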
SMN2 splice enh – SMN2 splice variant enhancement; HEK293 SMN2-luciferase splicing reporter, luminescence, 30-36 h; Potency, µM (highest dose often 46.1 µM), hits mostly activators; 210,000 tested, 2.8% active; AID 1458; further: nearly all actives have a fitted effect of over 55% in size
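HEK293 cells carry an SMN2 […]–luciferase reporter in which exon 7 inclusion puts luciferase in frame. Cells were plated 10-12 h before compound addition, then incubated 30-36 h at 37C. ONE-Glo luminescence was read; sodium butyrate at 4.5 mM final served as control.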
Numbers stand for hits; 0 = inactive; ? = inconclusive; - = not tested or not shown; [ ] = another dose, or the depositor's remark. The list is not random: actives were taken first. Their share in the collection is about 9.2%. The call rests on the fitted dose curve; in most records, active means well fitted curve in the direction sought with a large enough effect; inconclusive means small, poorly fitted or top-dose-only effect, or another doubt; inactive means no such curve, though single readings can be large; an effect the other way counts as inactive or inconclusive.

SMILES	Rab9 prom act	ELG1 DNA repair	FLuc modulator	ELG1 genotoxic	NPC1 prom act	SMN2 splice enh
Cc1ccc(C(=O)Nc2cccc(C(=O)O)c2)cc1S(=O)(=O)N1CCCCC1	0.4µM	?	0.34µM	?	0.79µM	11µM
COc1ccc(-c2nn(-c3ccccc3)cc2/C=N/Nc2ccc3ccccc3n2)cc1OC	0	12µM	11µM	0	0	0
CCOc1ccccc1N1CC(c2nc3ccccc3n2CCCOc2ccccc2OC)CC1=O (centres undefined)	-	-	17µM	-	-	0
CC1(C)OC(=O)C(=CNc2cccc(C(=O)O)c2)C(=O)O1	?	0	15µM	0	0	0
CN(C)S(=O)(=O)c1ccc(NC(=O)c2cc3ccccc3o2)cc1	?	0	15µM	0	?	0
Cc1cc(/C=C(\C#N)C(=O)NCc2cccs2)c(C)n1-c1ccccc1F	3.5µM	?	2.1µM	?	3.5µM	0
CS(=O)(=O)c1ccc2nc(NC(=O)Cc3ccccc3)sc2c1	0	0	0	0	0	-
CCOc1ccc(S(=O)(=O)NCCC(=O)Nc2ccncc2)cc1	0	0	0	0	0	-
COc1ccccc1OCCNC(=O)c1ccc2c(c1)CCC2	?	?	15µM	13µM	?	-
CC1=CC2=NC(=O)/C(=C\c3cccn3CCOc3ccccc3)C(=N)N2O1	0	?	0	0	0	?
Oc1ccc(N=Nc2ccc(Br)cc2)c(O)c1	?	?	4.8µM	?	?	-
Cc1noc(NS(=O)(=O)c2ccc(N/C=C/C(=O)c3ccc4c(c3)OCO4)cc2)c1C	0	0	11µM	0	0	0
CC(C)CC1NC(=O)N(CC(=O)c2ccc3c(c2)OCCO3)C1=O (centres undefined)	1.1µM	?	11µM	?	2.8µM	13µM
Cc1ccc2oc(-c3ccc(C)c(NC(=O)C(C)(C)Oc4ccc(Cl)cc4)c3)nc2c1	-	-	3.79µM	-	-	?
N#CC1=C(N)Oc2c(ccc3cccnc23)C1c1ccccc1 (centres undefined)	0	13µM	0	0	0	-
Cc1ccc(-n2nnc3c(SCC(=O)NCC4CCCO4)ncnc32)cc1 (centres undefined)	0	?	5.4µM	0	0	0
COc1ccc(CN(C(=O)c2oc3ccccc3c2C)C2CCS(=O)(=O)C2)cc1OC (centres undefined)	0	?	0	0	0	11µM
Cc1ccc(N=Cc2c(O)c3ccccc3oc2=O)cc1F	0	0	1.69µM	0	0	-
O=C(COc1ccccc1)Nc1ccccc1C(=O)OCc1cc(=O)n2nc(C3CC3)sc2n1	-	-	21µM	-	-	-
CC(C)CCNC(=O)CCn1c(=O)c2cccn2c2cccnc21	-	-	0	-	-	-
O=C(CSc1nc(-c2ccccc2)no1)N1CCCCC1	-	-	23.9µM	-	-	0
CC(C)CCC(CCNCc1ccccn1)c1ccc(Cl)cc1 (centres undefined)	0	0	0	0	0	-
CCOc1ccc(NC(=O)c2cc(=O)c3cc(CC)ccc3o2)cc1	-	-	0	-	-	0
CCOC(=O)CC(=O)CSc1ncnc2c1nnn2-c1ccc(F)cc1	0	0	?	0	0	0
Nc1c(C(=O)Nc2ccccc2Cl)nnn1-c1ccc2c(c1)OCCO2	1.12µM	?	1.07µM	?	0.794µM	-
SMILES	Rab9 prom act	ELG1 DNA repair	FLuc modulator	ELG1 genotoxic	NPC1 prom act	SMN2 splice enh
CCOc1cc(C(=O)O/N=C(\N)c2ccccn2)cc(OCC)c1OCC	0	?	?	0	0	-
COc1cc(C)ccc1NC(=O)Cc1csc(NC(=O)Nc2ccccc2OC)n1	0	?	0	0	0	-
Cc1noc(/C=C/c2ccccn2)c1[N+](=O)[O-]	0	18µM	?	0	0	-
CCN1CCN(Cc2ccc3c(c2)Cc2ccccc2-3)CC1	0	0	0	0	0	0
C=CCCC(=O)Nc1nc(C)c(-c2csc(Nc3cc(Cl)ccc3OC)n2)s1	0	?	0	0	0	0
CCn1c(=O)cc(OCC(=O)NCc2ccc(F)cc2Cl)c2ccccc21	-	-	0	-	-	0
O=C(CSc1nnc(NC(=O)c2ccc(F)cc2)s1)NC1CCCC1	3.55µM	?	2.39µM	?	?	-
N#CCSc1nc2cc(C(=O)N3CCC(C(N)=O)CC3)ccc2c2nc3ccccc3n12	0	21µM	0	0	0	0
COc1ccc(S(=O)(=O)N2CCCCC2)cc1NC(=O)CCNC(=O)c1ccc(Cl)cc1	-	0	-	0	-	-
CCOc1cc(/C=N/NC(=O)CSc2nnc(C)s2)ccc1OCc1ccccc1Cl	0	0	0	0	0	0
O=C(OCc1c(-c2ccccc2)ncc2ccccc12)c1cccs1	-	?	-	0	-	-
O=C1N(c2ccccc2)CCN1c1ccccc1	1.1µM	?	1.5µM	?	0.5µM	-
O=C(O)c1ccc(N=c2oc3cc(O)ccc3cc2C(=O)NCc2ccccc2)cc1	0	?	?	0	0	0
O=C(OCN1C(=O)c2ccccc2C1=O)c1ccc(Cl)nc1	0	0	0	0	0	-
COc1cc(OC)cc(C(=O)Oc2c(CN3CCOCC3)cc(Cl)c3cccnc23)c1	0	16µM	0	0	0	-
CCOc1ccc(-c2cc(C(=O)N/N=C/c3cccnc3)c3ccccc3n2)cc1	?	?	0.38µM	0	0	-
C=Cc1ccc(CN2C(=O)N(c3cccc(Cl)c3)S(=O)(=O)c3ccccc32)cc1	-	-	0	-	-	-
Cc1cc(NC(=O)c2cnn(-c3ccccc3)c2-n2cccc2)ccc1Br	-	-	0	-	-	0
CC(C)(C)NC(=O)CSc1nc2ccc(NC(=O)CSc3nnc(N)s3)cc2s1	0	16µM	12µM	0	0	0
CCOC(=O)C1=C(O)/C(=C/c2ccccn2)SC1=Nc1ccc(Cl)cc1	0	21µM	0	0	0	0
CC(C)(C)NC(=O)c1cccc(NC(=O)CSc2ccccc2)c1	0	0	15µM	0	0	0
CCOC(=O)c1c(-c2ccc(C)o2)csc1NC(=O)CN(C)CC(=O)Nc1ccc(C)cc1	0	14.6µM	0	0	0	0
O=C(Nc1ccc(Cl)cc1Cl)c1ccc2c(c1)OCCO2	0.32µM	?	0.3µM	?	0.4µM	-
COc1ccc(-c2cc(C)nc(SCC(=O)c3cccc([N+](=O)[O-])c3)n2)cc1	0	21µM	0	0	0	0
c1ccc2c(COn3nnc4ccccc43)cccc2c1	2.51µM	?	10.7µM	8.91µM	?	-
Cc1ccc(NC(=O)N2CCCc3ccccc32)cc1	0	0	?	0	0	-
CCOc1ccc(/C=C2\SC(=S)N(CCCC(=O)NCCCN3CCOCC3)C2=O)cc1	0	0	9.5µM	0	0	-
